Compounds with a hit are over-represented: about 11% of the library has one in this group of screens.
HEK cytotox: Cytotoxic Profiling in HEK 293 Cell Line of Diverse Libraries Using Quantitative High-Throughput Screening. HEK 293 viability, ATP luminescence (CellTiter-Glo), 48-72 h. Potency, µM (series often up to 115 µM), without a hit: at the top dose activity change, negative = cytotoxicity, actives largely listed as inhibitors. 6.6% of 94,000 active; further: nearly all actives have a fitted effect of over 60% in size
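qHTS cytotoxicity; HEK 293, 250 cells/well; compound pinned; 48 or 72 hr, 37 degree Celsius, 5% CO2, 95% humidity; CellTiter-Glo, 10 min RT; luminescence (ATP).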
hNpr1 antagonist: Natriuretic polypeptide receptor (hNpr1) antagonism - Primary qHTS; Atrial natriuretic peptide receptor 1 (Homo sapiens), P16066; HEK293 hNpr1 GloSensor cGMP, ANP-stimulated luminescence; AID 1347048, 2019; Potency, µM (series often up to 46.3 µM), for inactives: at the highest dose activity change, negative = inhibition, hits mostly inhibitors; 1.6% of 76,000 active; calls by dose curve; further: nearly all actives have a fitted effect of over 60% in size
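Compound pre-incubated 30 min at room temperature on GloSensor-loaded HEK293 cells stably carrying hNpr1 and the pGS-40F cGMP biosensor. Stimulation uses hNppA at 0.1 nM final; luminescence is taken at baseline and 20 min post-agonist.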
FLuc inh: Firefly luciferase inhibition profiling of diverse chemical library using quantitative high-throughput screening; Luciferin 4-monooxygenase (Photinus pyralis), P08659; purified P. pyralis luciferase, luminescence, biochemical; Potency, µM (highest dose often 115 µM), most hits filed as inhibitors; 2.5% of 76,000 active; AID 1347043, 2019; further: nearly all actives have a fitted effect of over 65% in size
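FLuc 10nM, D-luciferin 10uM, ATP 10uM, Mg acetate 10mM, Tris acetate pH 7.5, Tween/BSA; cpd qHTS; enzyme added last; CCD luminescence.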
NIH3T3 tox: Cytotoxic Profiling in NIH 3T3 Cell Line of Diverse Libraries Using Quantitative High-Throughput Screening. 4.3% of 94,000 active. AID 1345082, 2018. NIH 3T3 viability, CellTiter-Glo ATP luminescence, 48-72 h. Potency, µM (highest dose often 96.7 µM), for the others: at the top dose activity change, negative = cytotoxicity, usual class: inhibitors; further: nearly all actives have a fitted effect of over 55% in size
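Viability of NIH 3T3 cells after 48 or 72 hr compound treatment at 37 °C was assessed by CellTiter-Glo, with luminescence imaged following a 10 min room-temperature step.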
* hit, by the source's call; ! = not active in a repeat; [ ] = remark or other dose. Unless noted, the call rests on the fitted dose curve; in most records, active means well fitted curve in the direction sought with a large enough effect; inconclusive means small, poorly fitted or top-dose-only effect, or another doubt; inactive means no such curve, though single readings can be large; an effect the other way counts as inactive or inconclusive. On the % scale 0 is the no-effect control and ±100 the full control effect; potency means the concentration at half of the fitted maximal effect.

CCNC(=O)O[C@H]1C(=O)N(C)C2(CCN([S+](=O)([O-])c3cccs3)CC2)[C@@H]1C(=O)OCC was read as HEK cytotox -14.7% and NIH3T3 tox inconclusive.
O=c1n(-c2ccc(C(F)(F)F)cc2)nc2n1CCN(Cc1ccc(C(F)(F)F)cc1)C2 was read as HEK cytotox 35.5µM*!, hNpr1 antagonist inconclusive, FLuc inh inactive and NIH3T3 tox inconclusive.
Screening Cc1ccc(S(=O)(=O)N2CCCC(Cn3c(C4CC4)nc4cccnc43)C2)c(C)c1 (configuration not stated) returned HEK cytotox 35.5µM*, hNpr1 antagonist -24.1%, FLuc inh inactive and NIH3T3 tox inconclusive.
For O=C(Nc1ccccc1)N1CCC(C(=O)N2CCCC2c2nc3ccncc3[nH]2)CC1 (configuration not stated) the results were HEK cytotox inactive and NIH3T3 tox inactive.
Screening COc1ccnc(-c2nnc3ccc(Nc4cc(OC)c(OC)c(OC)c4)nn23)c1 returned HEK cytotox inconclusive, hNpr1 antagonist 2.2%[70.6 µM], FLuc inh inactive and NIH3T3 tox 50.1µM*.
NCc1ccc(-c2ccc(F)cc2)cc1 was read as HEK cytotox 100µM* and NIH3T3 tox 89.1µM*.
`COc1ccccc1-c1cnc(Nc2ccc3c(c2)OCCO3)c2c1CCO2` gave HEK cytotox inconclusive, hNpr1 antagonist inconclusive, FLuc inh 14.1µM* and NIH3T3 tox -26.6%[138 µM].
Screening Cc1cc2c(c(=O)n(-c3ccccc3)c(=O)n2CC(=O)Nc2cccc(C#N)c2)n1C returned HEK cytotox -4.2%, hNpr1 antagonist -2.0%, FLuc inh inactive and NIH3T3 tox inactive.
`COc1ccc(CN2C[C@@H](F)[C@@H](OCc3nc4ccccc4n3C)C2)cn1` gave HEK cytotox -11.2%[172 µM], hNpr1 antagonist 0.2%[70.6 µM], FLuc inh inactive and NIH3T3 tox -7.6%[138 µM].
For COc1ccccc1-c1cc(C(=O)NCCc2ccc(F)cc2)nn2cccc12 the results were HEK cytotox 35.5µM* and NIH3T3 tox inconclusive.
`c1cncc(-c2nc3ccncc3[nH]2)c1` gave HEK cytotox inconclusive, hNpr1 antagonist -7.2%[70.6 µM], FLuc inh inactive and NIH3T3 tox inconclusive.
`O=C(C1CCCN([S+](=O)([O-])c2cccs2)C1)N1CCC(c2nc3ccncc3[nH]2)CC1` (configuration not stated) gave HEK cytotox 3.1% and NIH3T3 tox -21.8%.
`COc1ccc(-c2ccccc2C(=O)N2CCC(NC(=O)C(C)(C)C)CC2)nn1` gave HEK cytotox inactive and NIH3T3 tox -13.6%.
For O=C(NC1CCCc2c1cnn2-c1ccccn1)c1cn[nH]c1-n1cnnn1 (configuration not stated) the results were HEK cytotox inactive, hNpr1 antagonist -1.2%, FLuc inh inactive and NIH3T3 tox -2.0%.
Screening COc1ccc(F)cc1-c1ccc(CN2CCCCC2C(=O)NCCc2ccc(Cl)cc2)cc1 (configuration not stated) returned HEK cytotox 31.6µM* and NIH3T3 tox inconclusive.
O=C1C(Oc2ccc(F)cc2)C2(CCCCC2)N1Cc1ccc(F)cc1 (configuration not stated) was read as HEK cytotox 39.8µM* and NIH3T3 tox 25.1µM*.
COc1ccc(-c2ccc3nc(-c4ccc(F)c(C)c4)oc3c2)c(OC)c1OC was read as HEK cytotox 89.1µM*, hNpr1 antagonist -1.1%, FLuc inh inconclusive and NIH3T3 tox -19.9%.
Screening COc1cccc(CNC(=O)c2cn3cc(-c4cccc(C(F)(F)F)c4)sc3n2)c1 returned HEK cytotox inconclusive and NIH3T3 tox -9.1%.
`Cc1ccc(NC(=O)C2CCN(C(=O)c3nnn4c3COC(c3ccc(C)cc3)C4)CC2)cc1` (configuration not stated) gave HEK cytotox -1.6%, hNpr1 antagonist -6.3%, FLuc inh inconclusive and NIH3T3 tox -14.0%.
